Assay outcomes (PubChem)
In the library only some 4.4% were active in any assay of this set; here they are far more common.
PfHsp90 yeast 2: inhibits growth of yeast expressing Plasmodium falciparum Hsp90; inhibition, % at 9.4 µM; AID 504621; hit rate 0.32% among 310,000; S. cerevisiae expressing PfHsp90, BacTiter-Glo ATP, 48 h; yeast lacking PDR1 and PDR3 efflux regulators;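 active means every replicate shows inhibition above about 80%, whatever the replicate mean, limit read from the data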;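 further: 0% = DMSO neutral controls and 100% = 20 µM radicicol positive controls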
tim10-1 inh: inhibits growth of tim10-1 mutant yeast | S. cerevisiae tim10-1 ts strain growth, BacTiter-Glo, 24 h | inhibition, % at 20 µM | hit rate 2.2% among 330,000 | AID 463190;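 active means inhibition of at least 40%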;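 further: mutant grown at 25 °C; 0% = DMSO wells with yeast and 100% = wells holding no yeast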
Mot1-301 SUMO: SUMOylation pathway inhibition by Mot1-301 growth rescue. S. cerevisiae Mot1-301 growth rescue, ATP luminescence, 38.5C; percent above DMSO median, 100 means doubled. growth rescue, % at 18.8 µM. hit rate 1% among 320,000;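 active means every valid replicate shows activation above 250% relative to neutral control wells; inactive means the rest, any valid replicate at or below 250%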;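 further: OY570 slx delta 5 strain wells were the positive control but not used for scaling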
TIM10 inh: growth inhibitors of TIM10 yeast strain | S. cerevisiae TIM10 strain growth, BacTiter-Glo luminescence, 24 h | inhibition, % at 10 µM | hit rate 1.4% among 330,000 | AID 463195;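 active means inhibition of 40% or more at the single tested concentration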;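 further: wild-type TIM10 isogenic control strain grown at permissive 25 °C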
tim23-1 inh: inhibits growth of tim23-1 mutant yeast; S. cerevisiae tim23-1 growth, BacTiter-Glo luminescence, 24 h; inhibition, % at 20 µM; hit rate 1.3% among 330,000; AID 463212;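 active means growth inhibition of the mutant yeast at or above 50%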;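 further: temperature-sensitive mutant grown at 25 °C; plate controls were DMSO-treated mutant yeast for no effect and medium wells lacking yeast for full effect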
Starred values were filed as active, the others as inactive; . = not tested or not shown.

SMILES | PfHsp90 yeast 2 | tim10-1 inh | Mot1-301 SUMO | TIM10 inh | tim23-1 inh
N/C(=N\OC(=O)c1cccnc1)c1ccccc1Cl | 0.0 | 5.9 | -3.0 | 20.1 | 12.6
CCc1cc(C(=O)NCC(c2ccc(OC)cc2)N2CCOCC2)sc1C (centres undefined) | 0.4 | 3.5 | . | -4.4 | 6.9
Cc1cc(C)cc(NC(=O)CSc2nc(N)c(NC(=O)c3ccc(Br)o3)c(=O)[nH]2)c1 | 0.5 | -4.2 | 9.2 | 1.1 | -1.5
COc1cccc(N=Nc2ccc3cccnc3c2O)c1 | 103.9* | 12.7 | 14.7 | 14.0 | 43.3
Cc1ccc(CNC(=O)C2CCC(=O)N2Cc2ccc(C)cc2)cc1 (centres undefined) | -5.2 | -0.9 | 2.4 | 10.9 | 6.1
CCOc1ccc(NC(=O)CN(C)C(=O)c2ccc3c(c2)C(=O)N(CCC(C)C)C3=O)cc1OCC | -3.6 | 3.5 | -2.3 | 11.1 | -3.5
Cc1ccc(N2C(=O)C3Sc4[nH]c(=O)sc4C(c4ccccc4)C3C2=O)cc1 (centres undefined) | 7.6 | 37.2 | . | 25.0 | 25.4
CC(C)NC[C@@H](O)COc1ccc(CC(N)=O)cc1 | 12.6 | -6.5 | 2.8 | 13.2 | .
C[N+]1(C)CCC(OC(=O)C(O)(c2ccccc2)C2CCCC2)C1 (centres undefined) | 23.6 | -28.5 | 373.1* | -6.3 | .
CC(=O)c1ccc(NC(=O)C(C)Oc2ccc(N(C)S(=O)(=O)c3ccc(C)cc3)cc2)cc1 (centres undefined) | 30.6 | -0.8 | 0.0 | 12.2 | 6.6
CS(=O)(=O)c1ccc(-c2cccc(NC(=O)c3ccco3)c2)nn1 | -25.2 | 5.7 | 4.0 | 8.8 | -1.0
O=C(Cn1cnc2ccccc2c1=O)N1CCc2ccccc2C1 | -10.9 | -44.8 | 497.7* | 2.3 | 0.2
Nc1ccc(C23CC4CC(CC(O)(C4)C2)C3)cc1 | 13.4 | 14.8 | 52.7 | 4.3 | 16.5
COCCNc1ccc([N+](=O)[O-])cc1C(=O)NC1CCCc2ccccc21 (centres undefined) | -1.7 | 5.9 | 6.2 | 16.1 | 30.1
COc1ccc(C(=O)CCc2nc3ccccc3s2)cc1 | -13.2 | 10.8 | 355.1* | 3.3 | 14.5
CC(C)(C)c1ccc(C(=O)c2c[nH]c(C(=O)NCCCn3ccnc3)c2)cc1 | . | 9.7 | 324.3* | -3.1 | 5.7
CC(=O)N(c1ccc(Br)cc1)C1C=CS(=O)(=O)C1 (centres undefined) | 3.3 | -14.2 | 24.5 | 10.0 | -17.8
COc1cc(C)c(S(=O)(=O)NCc2ccc3c(c2)OCO3)cc1C | -17.0 | 9.2 | 0.7 | -4.1 | 17.5
CC(=O)c1ccc(N2CCN(C3CCC(C(C)(C)C)CC3)CC2)cc1 (centres undefined) | -3.0 | -115.4 | 256.2* | -98.1 | -92.6
CCCCNC(=O)C1CCN(Cc2ccccn2)CC1 | -1.5 | 10.2 | 303.0* | -5.0 | 1.5
CCc1ccc(N(C(C)=O)C2C=CS(=O)(=O)C2)cc1 (centres undefined) | 4.1 | 14.2 | 531.3* | 5.9 | 1.0
CC(=O)Nc1ccc(Nc2cc(C(C)C)nc3c(-c4ccccc4)c(C)nn23)cc1 | 107.8* | 33.2 | -27.6 | 24.2 | 45.2
O=C1C=CC(=O)N1CCCCCCCCCCN1C(=O)C=CC1=O | 107.4* | . | . | . | .
COc1ccc(C(C)=O)c(Oc2cc(NN3CCCCC3)c([N+](=O)[O-])cc2[N+](=O)[O-])c1 | 26.4 | 12.4 | -1.5 | 6.0 | 12.9
N=c1c2c(-c3ccccc3)c(-c3ccccc3)n(Cc3ccco3)c2ncn1CCCn1ccnc1 | -23.5 | . | 13.6 | . | .
SMILES | PfHsp90 yeast 2 | tim10-1 inh | Mot1-301 SUMO | TIM10 inh | tim23-1 inh
CC(C)(C)C(=O)NC(=S)NNC(=O)c1ccc(-c2ccccc2)cc1 | 103.9* | 8.5 | 29.8 | -30.9 | 48.8
CC(Oc1ccc(Cl)cc1)C(=O)NNC(=S)NC(=O)c1ccco1 (centres undefined) | 103.1* | -3.7 | 3.7 | -11.2 | 16.4
O=[N+]([O-])c1cccnc1N1CCC(c2cc(-c3ccc(Cl)cc3Cl)n[nH]2)CC1 | -59.5 | 36.6 | -11.7 | 31.7 | 25.9
COC(=O)[C@H]1[C@H]2C[C@@H]3c4[nH]c5cc(OC)ccc5c4CCN3C[C@H]2C[C@@H](OC(=O)c2cc(OC)c(OC)c(OC)c2)[C@@H]1OC | 14.4 | 9.4 | 350.9* | 7.0 | 6.3
N#CSCC(=O)c1cccc2ccccc12 | 97.3* | . | 148.1 | . | .
Cc1ccc(O)c(C2=NNC(O)(C(F)(F)F)C2)c1 (centres undefined) | -12.8 | 10.1 | 340.4* | 8.2 | 17.3
CCOC(=O)c1c(S(=O)(=O)NCC(=O)NCc2ccccc2Cl)c(C)n(C)c1C | -13.2 | 15.9 | 38.9 | 13.6 | 12.9
COCCCNCCCCOc1ccc(Br)cc1Cl | 8.3 | -57.7 | 280.0* | -27.3 | -24.3
Cc1ccc(OCCNC(=O)CNC(=O)c2ccc3c(c2)OCO3)cc1 | 13.5 | 2.3 | 0.1 | 4.3 | -6.1
O=C(COC(=O)CNC(=O)c1ccco1)NCCN1C(=O)CSC1=O | . | 6.8 | 320.0* | -8.6 | -3.9
CN(C)c1ccc(NC(=O)CSc2n[nH]c(-c3ccncc3)n2)cc1 | 6.6 | . | . | . | .
COc1ccccc1CNC(=O)CSc1ccc(-c2ccccn2)nn1 | -12.7 | 5.0 | 342.8* | -9.8 | -10.2
COCCCNCCOCCSc1ccc(Cl)cc1 | -6.0 | -3.4 | 279.5* | -7.0 | 5.9
Cn1nc(C(C)(C)C)cc1C(=O)NNC(=O)c1ccc(C(F)(F)F)cc1 | 11.8 | 12.2 | 304.4* | 6.7 | -3.0
Cc1ccnc(NS(=O)(=O)c2cc(-c3cc(C)no3)ccc2C(C)C)c1 | -0.2 | -1.6 | 3.3 | 13.9 | 1.5
O=C(COC(=O)c1ccccc1C(=O)c1ccccc1)NCc1ccc(F)cc1 | 8.2 | 10.5 | 336.8* | -11.0 | 25.8
COC(=O)c1cc2ccc(OC)cc2c2cc(OC)c(OC)cc12 | -8.2 | 7.4 | -7.6 | 0.5 | 41.5
COc1ccc(C2c3[nH]c4ccccc4c3C[C@H]3C(=O)N(c4ccccc4C(=O)N4CCC(C(=O)O)CC4)C(=O)N23)cc1 (some centres undefined) | 5.3 | 1.0 | 342.5* | -2.4 | 2.9
COc1ccc(N/C=C(\C#N)S(=O)(=O)c2ccc(OC)cc2)cc1 | 21.2 | 12.3 | 25.7 | -5.7 | 11.3
O=C(/C=C1\NC2(CCCC2)Cc2ccccc21)C(=O)N/N=C/c1ccccc1O | 0.3 | 32.8 | 39.3 | 22.7 | 47.7
CSc1ccccc1NC(=O)CSc1nnc(CNC(=O)c2ccccc2F)n1C | -9.3 | 5.6 | 307.6* | 1.2 | 3.3
CN(C)S(=O)(=O)c1ccc(N2CCCC2)c(C(=O)Nc2ccc(C(N)=O)cc2)c1 | -16.7 | -1.2 | 261.0* | -8.3 | 5.0
CN(C)c1ccc(CN(C(=O)c2ccc(Cl)c([N+](=O)[O-])c2)C2CCS(=O)(=O)C2)cc1 (centres undefined) | -15.8 | 0.2 | 341.5* | -8.6 | 6.3
CN(C)c1ccc(C=C2C(=O)OC(C)(C(C)(C)C)OC2=O)cc1 (centres undefined) | -17.8 | 13.5 | 311.3* | 19.1 | 14.5
O=C(CNS(=O)(=O)c1cccc2nsnc12)NCCc1ccccc1 | -11.0 | -0.7 | 13.5 | -7.5 | -8.9
Cc1cc(/C=C2\SC(=S)NC2=O)c(C)n1-c1ccc(O)cc1 | 96.7* | 10.5 | 24.8 | 16.5 | 36.4
Cn1c(C(=O)O)c(CC(=O)N2CCC(Cc3ccccc3)CC2)c2ccccc21 | 1.4 | 9.9 | 892.7* | 8.2 | 9.5
Oc1[nH]c(N=C2N=c3ccccc3=N2)c2ccccc12 | 26.9 | . | 293.3* | . | .
CN(C)CCNC(=O)c1ccc2c(c1)NC(=O)c1ccccc1S2 | -16.5 | 1.5 | 335.7* | -13.2 | 3.4
